In the library only some 19% were active in any assay of this set; here they are far more common.
DT40 TDP1 no CPT: qHTS for Inhibitors of human tyrosyl-DNA phosphodiesterase 1 (TDP1): qHTS in cells in absence of CPT | DT40 Tdp1-/- hTDP1 cells, no CPT, ATP luminescence, 48 h | Potency, µM (highest dose often 46.2 µM), for the others: top-dose activity change, negative = growth inhibition, usual class: inhibitors | 420,000 compounds, 15% hits; further: potency means the concentration at half of the fitted maximal effect; nearly all actives have a fitted effect of over 55% in size
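DT40 Tdp1-/-;hTDP1 cells, no CPT (DMSO vehicle only), 400 cells/well; compounds pin-transferred; ≥48 hr, 37 °C; CellTiter-Glo 30 min RT dark, luminescence read.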
DT40 TDP1 CPT: growth inhibition of DT40 Tdp1-/-;hTDP1 cells with camptothecin (screen for TDP1 inhibitors). Potency, µM (doses to about 46.2 µM), for inactives: at the top dose activity change, negative = growth inhibition, actives largely listed as inhibitors. 420,000 compounds, 12% hits. chicken DT40 Tdp1-/-;hTDP1 cells + 20 nM CPT, ATP luminescence, 48 h. AID 686979; further: potency means the concentration at half of the fitted maximal effect; nearly all actives have a fitted effect of over 55% in size
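Cell growth measured by CellTiter-Glo luminescence after a minimum 48 h, 37 C compound exposure with 20 nM CPT in Tdp1-knockout DT40 cells stably expressing hTDP1, seeded 400/well; qHTS titration format.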
HT1080 IDH1KD tx: toxicity to HT-1080 IDH1 knockdown cells (counter line) | HT-1080 IDH1 knockdown viability, ATP luminescence, 48 h | 360,000 compounds, 2% hits | Potency, µM (doses to about 46.1 µM), for inactives: top-dose activity, negative = toxicity, usual class: cytotoxic;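 further: potency means the concentration at half of the fitted maximal effect; 0% = DMSO wells and -100% = cell-free medium wells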
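After a 2 h attachment period, IDH1KD HT-1080 cells took pin-transferred compound for 48 h at 37 °C; ATP-based luminescence after 10 min room-temperature reagent incubation reported viability.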
ELG1 repair inh: inhibitors of ELG1-dependent DNA repair in HEK293T cells | Potency, µM (highest dose often 46.1 µM), for inactives: top-dose activity change, negative = inhibition, actives largely listed as inhibitors | AID 504467 | 330,000 compounds, 2.3% hits | HEK293T ELG1-luciferase reporter, luminescence, 16 h; DNA damage induced by 5-fluorouridine; further: potency means the concentration at half of the fitted maximal effect; nearly all actives have a fitted effect of over 55% in size
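DMSO vehicle served as the neutral condition. Each well held 2,000 cells given 5-fluorouridine plus compound; after 16 hr at 37 °C/5% CO2, ONE-Glo was added and luciferase measured 30 min later.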
HT1080-NT tox: kills 2HG-producing HT-1080-NT fibrosarcoma cells; HT-1080-NT fibrosarcoma viability, CellTiter-Glo ATP luminescence, 48 h; 360,000 compounds, 1.6% hits; Potency, µM (doses to about 46.1 µM), inactives show at the top dose activity, negative = less viability, actives largely listed as cytotoxic;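 further: NT is the 2HG producing partner of a matched IDH1 knockdown line; potency means the concentration at half of the fitted maximal effect; 0% = DMSO-treated cells and -100% = media-only wells without cells; nearly all actives have a fitted effect of over 55% in size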
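Viability of the 2HG-overproducing fibrosarcoma line after 48 hours of compound exposure at 37 degrees C was determined by luminescence with CellTiter-Glo, and concentration-effect curves were then fitted and categorized.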
IL-1B inflam inh: blocks inflammasome-driven IL-1 beta release | THP-1 LPS/ATP IL-1B secretion, AlphaLISA, 16 h; stronger effect = lower value | activity change, % at 57.5 µM | 360,000 compounds, 4.7% hits | AID 743279; in the data active means activity change below about -50%; inconclusive means mostly about -30% to -49%
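Secreted IL-1B measured by AlphaLISA bead assay after 16 h compound exposure of THP-1 cells; compounds (final up to 57.5 uM) added 1 h before LPS (250 ng/mL) and ATP (1.25 mM) stimulation; lower signal means less secretion.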
An asterisk follows results filed as active; ? = inconclusive; nt = no result shown; ! = not active in a repeat. Unless noted, the call rests on the fitted dose curve; in most records, active means well fitted curve in the direction sought with a large enough effect; inconclusive means small, poorly fitted or top-dose-only effect, or another doubt; inactive means no such curve, though single readings can be large; an effect the other way counts as inactive or inconclusive. Unless noted, on the % scale 0 is the no-effect control and ±100 the full control effect.

SMILES | DT40 TDP1 no CPT | DT40 TDP1 CPT | HT1080 IDH1KD tx | ELG1 repair inh | HT1080-NT tox | IL-1B inflam inh
CCc1ccc(S(=O)(=O)NCc2cn3cccc(C)c3n2)s1 | 16.4µM* | 18.4µM* | -0.3% | ? | -7.4% | 39.6
CCOc1ccccc1NC1=C(Cl)C(=O)N(Cc2ccccc2)C1=O | ? | ? | ? | -6.2% | ? | -4.8
COc1ccccc1CNC(=O)Cc1c(C)c2c(cc(C)c3c(C)coc32)oc1=O | -0.6% | 6.0% | nt | nt | nt | nt
CCOC(=O)N1CCC(N2Cc3cccc(C(=O)NCc4ccccc4OC)c3C2=O)CC1 | ? | ? | 6.4% | ? | 7.3% | -4.5
O=C(Nc1ccccc1)c1ccc2nc(-c3ccco3)c(-c3ccco3)nc2c1 | 23.1µM* | 20.6µM* | ? | 9.2µM* | ? | ?
CCOC(=O)C1CCN(C(=O)CCNS(=O)(=O)c2ccc3c(c2)CCN3C(=O)CC)CC1 | 1.2% | -3.2% | 15.9% | 4.6% | 13.2% | 38.7
COc1ccccc1CC(=O)NC1CCCCCC1 | 1.1% | -4.3% | 10.3% | 16.6% | 2.6% | -20.0
Cc1cccc(CNC(=O)c2ccc3c(c2)N(C)C(=O)C2CCCCN32)c1 (stereo unspecified) | ? | 13µM* | nt | nt | nt | nt
O=C(C1CCN(S(=O)(=O)c2cccc3nsnc23)CC1)N1CC=C(c2ccccc2)CC1 | 16.4µM* | 18.4µM* | -15.9% | 18.4µM* | -6.8% | 7.6
CCOC(=O)c1noc2ncnc(Nc3ccc(F)cc3F)c12 | -11.3% | -14.0% | nt | nt | nt | nt
COc1ccc(C(=O)NC(C)C2CC3CCC2C3)cc1 (stereo unspecified) | ? | ? | 0.4% | ? | -16.8% | 14.8
CN1c2cc(Cl)ccc2-c2nc(SCC(=O)Nc3ccc(F)cc3F)ncc2S1(=O)=O | 16.4µM* | 23.1µM* | nt | nt | nt | nt
Cc1ccc(-c2ccc(CCC(=O)O)n2-c2cccc(O)c2)cc1 | -13.1% | ? | 6.0% | 0.0% | 9.5% | 19.1
O=C(N/N=C/c1cccc(Br)c1)C1CC(=O)N(c2ccccc2)C1 (stereo unspecified) | -0.1% | 7.1% | 3.7% | -2.8% | 9.8% | -21.3
O=C(O)c1c[nH]c2c([N+](=O)[O-])cccc2c1=O | 9.2µM* | ? | -16.7% | nt | -6.5% | 21.8
CCn1c(-c2cc(-c3cc(OC)ccc3OC)nc3ccccc23)n[nH]c1=S | -23.3% | ? | 1.1% | 6.51µM* | 9.3% | -9.9
O=C1N=C(N2CCCCC2)S/C1=C\c1cn[nH]c1-c1ccccc1 | -11.4% | -2.7% | 0.1% | -9.6% | 6.6% | 3.7
Cc1ccc(-c2onc(C)c2C)cc1S(=O)(=O)N1CCOc2ccccc21 | 20.6µM* | 18.4µM* | ? | -8.5% | ? | ?
COc1ccc(CN(CCCN2CCOCC2)C(=O)Nc2cccc(Cl)c2)cc1OC | ? | -20.7% | -8.4% | ? | -0.6% | -13.6
CC(=O)Nc1ccc(-c2ccnc3c2CC(C(=O)Nc2cccc(C(C)=O)c2)O3)cc1 (stereo unspecified) | 14.6µM* | ? | 0.0% | nt | -11.2% | -27.1
CCCCNC(=O)c1onc(CS(=O)(=O)c2ccccn2)c1C(=O)NCCCC | -13.3% | -1.4% | 1.3% | -25.6% | -1.2% | 8.6
COc1ccccc1C(=O)Nc1cccc(OCc2cc(=O)n3c(C)csc3n2)c1 | 23.1µM* | 16.4µM* | nt | nt | nt | nt
CCCCNC(=O)[C@@H]1CC=C[C@@H]2CCN(CCCC)C(=O)[C@@H]21 | ? | -15.9% | nt | nt | nt | nt
CC(O)CNc1nc2c(c(=O)n(C)c(=O)n2C)n1Cc1cccc(Br)c1 (stereo unspecified) | 14.1µM* | ? | -1.1% | 0.0% | 0.0% | -29.9
Cc1cc(S(=O)(=O)N2CCOCC2)ccc1OCC(=O)NCCN1CCOCC1 | 3.1% | 6.1% | 14.7% | -1.2% | 17.5% | 12.6
SMILES | DT40 TDP1 no CPT | DT40 TDP1 CPT | HT1080 IDH1KD tx | ELG1 repair inh | HT1080-NT tox | IL-1B inflam inh
C1=CC2c3ccccc3NC(c3ccncc3)C2C1 (stereo unspecified) | ? | ? | -1.1% | 3.0% | -6.3% | -107.0*
Cc1cnc(C(=O)NNC(=O)c2ccc(Br)cc2)cn1 | 5.8µM* | 3.66µM* | 20.6µM* | -1.1% | ? | 77.0
Cc1ccc(CSc2nnc([C@@H]3CCCN3C(=O)OC(C)(C)C)o2)cc1 | ? | ? | 2.0% | -14.6% | 8.8% | 1.4
Cc1ccc2c(c1)sc1nc(-c3cc4ccccc4oc3=O)cn12 | 0.7% | -15.7% | nt | nt | nt | nt
COc1ccc(-n2c(SCC(=O)C(C)(C)C)nc3c(sc(=S)n3-c3ccccc3)c2=O)c(OC)c1 | 11.6µM* | 13µM* | 10.2% | ? | 3.9% | 21.8
COc1cc(COCC(O)CN2CCN(CCN3C(=O)c4cccc5cccc(c45)C3=O)CC2)cc(OC)c1OC (stereo unspecified) | 11.6µM* | 18.4µM* | -22.5% | 11.6µM* | -20.1% | ?
O=C(CCNC(=O)Cn1ccc2ccccc2c1=O)NCCCN1CCN(c2ccccc2F)CC1 | -9.7% | -24.3% | -2.0% | -2.3% | 2.0% | 1.0
COc1ccc(C2C3=C(CC(C)(C)CC3=O)N(C)C3=C2C(=O)CC(C)(C)C3)cc1 | -12.2% | -28.6% | 13.3% | 4.2% | 19.8% | -15.4
CC(C)(C)c1ccc(NC(=O)N2CCCN(c3ccc([N+](=O)[O-])cn3)CC2)cc1 | 25.9µM* | ? | ? | ? | -29.3% | nt
CCCN1CCc2c(sc(NC(=O)C3CCN(S(=O)(=O)c4cccs4)CC3)c2C(N)=O)C1 | ? | ? | -4.5% | -21.7% | -6.2% | -62.2*
COc1ccccc1-c1nnc2sc(-c3cnccn3)nn12 | -25.4% | -22.1% | 8.6% | 4.9% | 7.5% | 21.9
CCc1nn(CC(=O)N2CC(C)CC(C)C2)c(=O)c2cccn12 (stereo unspecified) | 13.7% | 5.2% | 0.0% | -0.3% | 4.2% | 4.0
C[C@@H](CSc1ccc(Br)cc1)CN1CC[C@H](C(C)(C)C)CCC1=O | ? | ? | -3.1% | 5.9% | 1.7% | -11.2
CCc1ccccc1NC(=O)C1CCCN(S(=O)(=O)c2ccc3c(c2)CC(C)N3C(C)=O)C1 (stereo unspecified) | ? | -26.3% | -4.3% | ? | 1.5% | 2.2
